Assay [1] has as its target NR5A2 wild type;histone octamer (Homo sapiens;, UniProt O00482;C0HKE1;Q6ZWY9;P84244;P62806 1-541;2-130;2-126;2-136;2-103, |). Nature of the assay: SeEN-seq (EMSA of nucleosome library followed by sequencing); 0.8 uM human NR5A2; 20 mM Tris-HCl pH 7.5, 120 mM NaCl, 1 mM MgCl2, 10 uM ZnCl2, 1 mM DTT, 100 ug/ml BSA, room temperature, 30 min; 0.1 uM nucleosome library; high values mean tight binding. On the technique in general: Mobility shift assays separate free from complexed probe on a gel.

Assay [2] has as its target mouse Nr5a2 wild type;histone octamer (Mus musculus;, UniProt P45448;C0HKE1;Q6ZWY9;P84244;P62806 1-560;2-130;2-126;2-136;2-103, |). In words: SeEN-seq (EMSA of nucleosome library followed by sequencing); 1.2 uM mouse Nr5a2; 20 mM Tris-HCl pH 7.5, 120 mM NaCl, 1 mM MgCl2, 10 uM ZnCl2, 1 mM DTT, 100 ug/ml BSA, room temperature, 30 min; 0.1 uM nucleosome library; high values mean tight binding.

Where a chain is given by its changes, count along the chain named. In names and notes the source's numbering stands.

B1: 32 (nucleosome)
DNA 1: ATCCTGGAGAATCCCGGTGCCGAGGCCGCTCAATTCAAGGCCAACAGCTCTAGCACCGCTTAAACGCACGTACGCGCTGTCCCCCGCGTTTTAACCGCCAAGGGGATTACTCCCTAGTCTCCAGGCACGTGTCAGATATATACATCCTGTGAT
DNA 2: ATCACAGGATGTATATATCTGACACGTGCCTGGAGACTAGGGAGTAATCCCCTTGGCGGTTAAAACGCGGGGGACAGCGCGTACGTGCGTTTAAGCGGTGCTAGAGCTGTTGGCCTTGAATTGAGCGGCCTCGGCACCGGGATTCTCCAGGAT
modifications: reconstituted with mouse histones H2A, H2B, H3.3 and H4
With B1, the binding signal in assay [1] is 1.82 log2 enrichment (bound/unbound, relative to Widom 601); in assay [2], 1.7 log2 enrichment (bound/unbound, relative to Widom 601).

B2: 38 (nucleosome)
DNA 1: B1 DNA 1 with C36G, A37G, A38T, G39C, C41T, C45G, A46G, G47C, T49A
DNA 2: B1 DNA 2 with A105T, C107G, T108C, G109C, G113A, C115G, T116A, T117C, G118C
modifications: reconstituted with mouse histones H2A, H2B, H3.3 and H4
As for B2, the binding signal is 0.852 log2 enrichment (bound/unbound, relative to Widom 601) in assay [1] and 0.628 log2 enrichment (bound/unbound, relative to Widom 601) in assay [2].

B3: 33 (nucleosome)
DNA 1: B1 DNA 1 with C36T, A37C, G39A, C41G, A43C
DNA 2: B1 DNA 2 with T111G, G113C, C115T, T117G, G118A
modifications: reconstituted with mouse histones H2A, H2B, H3.3 and H4
In the case of B3, the binding signal in assay [1] was 2.48 log2 enrichment (bound/unbound, relative to Widom 601); in assay [2] it was 2.25 log2 enrichment (bound/unbound, relative to Widom 601).

B4: 34 (nucleosome)
DNA 1: B1 DNA 1 with C36G, A37T, A38C, G39A, G40A, C41G, C42G, A43C, A44C, C45A
DNA 2: B1 DNA 2 with G109T, T110G, T111G, G112C, G113C, C114T, C115T, T116G, T117A, G118C
modifications: reconstituted with mouse histones H2A, H2B, H3.3 and H4
As for B4, the binding signal in assay [1] is 1.32 log2 enrichment (bound/unbound, relative to Widom 601); in assay [2], 1.03 log2 enrichment (bound/unbound, relative to Widom 601).

B5: 36 (nucleosome)
DNA 1: ATCCTGGAGAATCCCGGTGCCGAGGCCGCTCAATTGGTTCAAGGCCACTCTAGCACCGCTTAAACGCACGTACGCGCTGTCCCCCGCGTTTTAACCGCCAAGGGGATTACTCCCTAGTCTCCAGGCACGTGTCAGATATATACATCCTGTGAT
DNA 2: ATCACAGGATGTATATATCTGACACGTGCCTGGAGACTAGGGAGTAATCCCCTTGGCGGTTAAAACGCGGGGGACAGCGCGTACGTGCGTTTAAGCGGTGCTAGAGTGGCCTTGAACCAATTGAGCGGCCTCGGCACCGGGATTCTCCAGGAT
modifications: reconstituted with mouse histones H2A, H2B, H3.3 and H4
With B5, the binding signal in assay [1] was 0.81 log2 enrichment (bound/unbound, relative to Widom 601); in assay [2], 0.77 log2 enrichment (bound/unbound, relative to Widom 601).

B6: 37 (nucleosome)
DNA 1: B5 DNA 1 with T39C, C40T, A41C, G43A, C45G, A47C, C48A
DNA 2: B5 DNA 2 with G106T, T107G, G109C, C111T, T113G, G114A, A115G
modifications: reconstituted with mouse histones H2A, H2B, H3.3 and H4
B6: the binding signal in assay [1] is 0.722 log2 enrichment (bound/unbound, relative to Widom 601); in assay [2], 0.546 log2 enrichment (bound/unbound, relative to Widom 601).

B7: 41 (nucleosome)
DNA 1: B5 DNA 1 with T39C, C40G, A41T, G44T, C46A, C48G, T49G, T51C
DNA 2: B5 DNA 2 with A103G, A105C, G106C, G108T, C110A, T113A, G114C, A115G
modifications: reconstituted with mouse histones H2A, H2B, H3.3 and H4
For the molecule B7, the binding signal in assay [1] was 2.28 log2 enrichment (bound/unbound, relative to Widom 601); in assay [2] it was 1.87 log2 enrichment (bound/unbound, relative to Widom 601).

B8: 4 (nucleosome)
DNA 1: ATCCTGTCAAGGCCAGGTGCCGAGGCCGCTCAATTGGTCGTAGACAGCTCTAGCACCGCTTAAACGCACGTACGCGCTGTCCCCCGCGTTTTAACCGCCAAGGGGATTACTCCCTAGTCTCCAGGCACGTGTCAGATATATACATCCTGTGAT
DNA 2: ATCACAGGATGTATATATCTGACACGTGCCTGGAGACTAGGGAGTAATCCCCTTGGCGGTTAAAACGCGGGGGACAGCGCGTACGTGCGTTTAAGCGGTGCTAGAGCTGTCTACGACCAATTGAGCGGCCTCGGCACCTGGCCTTGACAGGAT
modifications: reconstituted with mouse histones H2A, H2B, H3.3 and H4
B8: the binding signal in assay [1] was 4.82 log2 enrichment (bound/unbound, relative to Widom 601); in assay [2], 3.77 log2 enrichment (bound/unbound, relative to Widom 601).

B9: 35 (nucleosome)
DNA 1: B5 DNA 1 with T39C, C40A, A42G, G44C, C46A, A47G
DNA 2: B5 DNA 2 with T107C, G108T, C110G, T112C, G114T, A115G
modifications: reconstituted with mouse histones H2A, H2B, H3.3 and H4
For B9, the binding signal is 0.694 log2 enrichment (bound/unbound, relative to Widom 601) in assay [1] and 0.841 log2 enrichment (bound/unbound, relative to Widom 601) in assay [2].

B10: 42 (nucleosome)
DNA 1: ATCCTGGAGAATCCCGGTGCCGAGGCCGCTCAATTGGTCGTAGATCAAGGCCACACCGCTTAAACGCACGTACGCGCTGTCCCCCGCGTTTTAACCGCCAAGGGGATTACTCCCTAGTCTCCAGGCACGTGTCAGATATATACATCCTGTGAT
DNA 2: ATCACAGGATGTATATATCTGACACGTGCCTGGAGACTAGGGAGTAATCCCCTTGGCGGTTAAAACGCGGGGGACAGCGCGTACGTGCGTTTAAGCGGTGTGGCCTTGATCTACGACCAATTGAGCGGCCTCGGCACCGGGATTCTCCAGGAT
modifications: reconstituted with mouse histones H2A, H2B, H3.3 and H4
Turning to B10, the binding signal in assay [1] was 2.74 log2 enrichment (bound/unbound, relative to Widom 601); in assay [2], 2.07 log2 enrichment (bound/unbound, relative to Widom 601).

B11: 43 (nucleosome)
DNA 1: B10 DNA 1 with T45C, C46T, A47C, G49A, C51G, A53C, C54A
DNA 2: B10 DNA 2 with G100T, T101G, G103C, C105T, T107G, G108A, A109G
modifications: reconstituted with mouse histones H2A, H2B, H3.3 and H4
With B11, the binding signal in assay [1] is 2.58 log2 enrichment (bound/unbound, relative to Widom 601); in assay [2] it was 1.55 log2 enrichment (bound/unbound, relative to Widom 601).

B12: 39 (nucleosome)
DNA 1: ATCCTGGAGAATCCCGGTGCCGAGGCCGCTCAATTGGTCGTTCAAGGCCATAGCACCGCTTAAACGCACGTACGCGCTGTCCCCCGCGTTTTAACCGCCAAGGGGATTACTCCCTAGTCTCCAGGCACGTGTCAGATATATACATCCTGTGAT
DNA 2: ATCACAGGATGTATATATCTGACACGTGCCTGGAGACTAGGGAGTAATCCCCTTGGCGGTTAAAACGCGGGGGACAGCGCGTACGTGCGTTTAAGCGGTGCTATGGCCTTGAACGACCAATTGAGCGGCCTCGGCACCGGGATTCTCCAGGAT
modifications: reconstituted with mouse histones H2A, H2B, H3.3 and H4
B12: the binding signal in assay [1] was 0.783 log2 enrichment (bound/unbound, relative to Widom 601); in assay [2], 0.704 log2 enrichment (bound/unbound, relative to Widom 601).

B13: 44 (nucleosome)
DNA 1: B10 DNA 1 with T45C, C46A, A47T, A48C, G49A, G50A, C51G, C52G, A53C
DNA 2: B12 DNA 2 with C101G, T102C, A103C, G105T, C107A, C108T, T109G, G111C, A112T
modifications: reconstituted with mouse histones H2A, H2B, H3.3 and H4
Regarding B13, the binding signal in assay [1] was 2.41 log2 enrichment (bound/unbound, relative to Widom 601); in assay [2], 1.31 log2 enrichment (bound/unbound, relative to Widom 601).

B14: 40 (nucleosome)
DNA 1: B12 DNA 1 with T42A, C43T, A44C, G46A, C48G, A50C, T51A
DNA 2: B12 DNA 2 with A103T, T104G, G106C, C108T, T110G, G111A, A112T
modifications: reconstituted with mouse histones H2A, H2B, H3.3 and H4
In the case of B14, the binding signal is 0.693 log2 enrichment (bound/unbound, relative to Widom 601) in assay [1] and 0.706 log2 enrichment (bound/unbound, relative to Widom 601) in assay [2].

B15: 45 (nucleosome)
DNA 1: B12 DNA 1 with T42A, C43G, A45C, G46A, C48T, T51A, A52G, A55C, C56A
DNA 2: B12 DNA 2 with G98T, T99G, T102C, A103T, G106A, C108T, T109G, G111C, A112T
modifications: reconstituted with mouse histones H2A, H2B, H3.3 and H4
For the molecule B15, the binding signal in assay [1] is 0.761 log2 enrichment (bound/unbound, relative to Widom 601); in assay [2], 0.671 log2 enrichment (bound/unbound, relative to Widom 601).

These data come from publication PMC11102866, “Nucleosome-bound NR5A2 structure reveals pioneer factor mechanism by DNA minor groove anchor competition”.
